Test results from the supplement of paper PMC11383364.
± gives the standard deviation of the averaged measurements.

Each compound was assayed on SUM149 (assay: percent difference in area under dose-response curve of relative cell number, RPMI vs HPLM; higher = drug relatively more effective in HPLM than RPMI (negative = less effective in HPLM)). Conditions: treatment time: 72 h; dose range: 10-point, 1 nM to 20 µM; media compared: RPMI vs HPLM.

**Q.** How did the “percent difference in area under dose-response curve” value (shortened to “percent difference in area”) turn out when `Nc1nc(Nc2ccc(S(N)(=O)=O)cc2)nn1C(=O)c1c(F)cccc1F` was run?
**A.** The value was -1.01%.

**Q.** Which “percent difference in area” value does the source give for `CN1CCN(c2cccc(Nc3nc4c(-c5ccc(S(C)(=O)=O)cc5)cccn4n3)c2)CC1` here?
**A.** The value was -13.7%.

**Q.** Which “percent difference in area” value does the source give for `COc1c(C)c2c(c(O)c1C/C=C(\C)CCC(=O)OCCN1CCOCC1)C(=O)OC2` [Mycophenolate_mofetil] here?
**A.** The value was -4.5%.

**Q.** For `COc1ccc(S(=O)(=O)Nc2cccnc2Nc2ccc(O)cc2)cc1`, which “percent difference in area” value is on record?
**A.** Its value is -6.35%.

**Q.** For `COCC[n+]1c2c(n(Cc3cnccn3)c1C)C(=O)c1ccccc1C2=O`, which “percent difference in area” value is on record?
**A.** Its value is 15.7%.

**Q.** How did the “percent difference in area” value turn out when `COC1=CC(c2cc3ccccc3[nH]2)=N/C1=C\c1[nH]c(C)cc1C` [Obatoclax_mesylate] was run?
**A.** Its value is -8.47%.

**Q.** For `CC1(C)CCC2=C(O1)c1ccccc1C(=O)C2=O` [beta_Lapachone], which “percent difference in area” value is on record?
**A.** Its value is 0.097%.

**Q.** `O=C(/C=C/c1cccnc1)NCCCCC1CCN(C(=O)c2ccccc2)CC1` was tested. Which “percent difference in area” value did it give?
**A.** The value was -32.8%.

**Q.** `COc1cccc(-c2cc(F)ccc2[C@H]2Cc3nc(N)nc(C)c3C(=O)N2)n1` was tested. Which “percent difference in area” value did it give?
**A.** Its value is -28.8%.

**Q.** For `CC[C@@H]1C(=O)N(C)c2cnc(Nc3ccc(C(=O)N[C@H]4CC[C@H](N5CCN(CC6CC6)CC5)CC4)cc3OC)nc2N1C(C)C`, which “percent difference in area” value is on record?
**A.** Its value is -16.8%.

**Q.** Which “percent difference in area” value does the source give for `COc1ccc(COc2cc3oc(=O)c4cc(C(C)O)ccc4c3cc2OC)cc1` (centres undefined) [Palomid_529] here?
**A.** Its value is -0.0774%.

**Q.** `O=C(c1cc(Cc2n[nH]c(=O)c3ccccc23)ccc1F)N1CCN(C(=O)C2CC2)CC1` [Olaparib] was tested. Which “percent difference in area” value did it give?
**A.** Its value is -24.4 ± 6.6%.

**Q.** For `CN(C)Cc1ccc(-c2nc3cccc4c3n2CCNC4=O)cc1`, which “percent difference in area” value is on record?
**A.** The value was -5.91%.

**Q.** For `NC(=O)Nc1cc(-c2cccc(F)c2)sc1C(=O)N[C@H]1CCCNC1`, which “percent difference in area” value is on record?
**A.** The value was -2.68%.

**Q.** How did the “percent difference in area” value turn out when `COc1cc(Nc2c(C#N)cnc3cc(OCCCN4CCN(C)CC4)c(OC)cc23)c(Cl)cc1Cl` [Bosutinib] was run?
**A.** Its value is 7.19%.

**Q.** `COc1cc2c(N3CCN(C(=O)Nc4ccc(OC(C)C)cc4)CC3)ncnc2cc1OCCCN1CCCCC1` [Tandutinib] was tested. Which “percent difference in area” value did it give?
**A.** The value was -4.18%.

**Q.** With `CSc1cccc(Nc2ncc3cc(-c4c(Cl)cccc4Cl)c(=O)n(C)c3n2)c1` as the compound, how does the “percent difference in area” value read?
**A.** Its value is 11.7%.

**Q.** How did the “percent difference in area” value turn out when `C=CCn1c(=O)c2cnc(Nc3ccc(N4CCN(C)CC4)cc3)nc2n1-c1cccc(C(C)(C)O)n1` was run?
**A.** Its value is 0.0373%.

**Q.** Which “percent difference in area” value does the source give for `c1ccc2c(CCNc3ccc(Nc4ccncc4)cc3)c[nH]c2c1` here?
**A.** Its value is -22.6%.

**Q.** How did the “percent difference in area” value turn out when `Cc1cc(CS(=O)(=O)c2ccccc2)cc(OCc2ccc(CN3CCC[C@@H]3CO)cc2)c1` was run?
**A.** Its value is 1.05%.

**Q.** Which “percent difference in area” value does the source give for `COc1ccc2cc(-c3nc(-c4ccc([S+](C)[O-])cc4)[nH]c3-c3ccncc3)ccc2c1` (centres undefined) [Tie2_kinase_inhibitor] here?
**A.** The value was -0.194%.

**Q.** How did the “percent difference in area” value turn out when `O=C(O)c1ccc(-c2c[nH]c3ncc(-c4ccccc4)cc23)cc1C1CCCC1` was run?
**A.** Its value is -9.42%.

**Q.** Which “percent difference in area” value does the source give for `C[C@@H](O[C@H]1OCCN(Cc2n[nH]c(=O)[nH]2)[C@H]1c1ccc(F)cc1)c1cc(C(F)(F)F)cc(C(F)(F)F)c1` [Aprepitant] here?
**A.** The value was -2%.

**Q.** How did the “percent difference in area” value turn out when `Cc1cccc(Nc2nc(-c3ccncc3)cs2)c1` was run?
**A.** The value was -3.22%.

**Q.** With `COc1cc(Nc2ncc(F)c(Nc3ccc4c(n3)NC(=O)C(C)(C)O4)n2)cc(OC)c1OC` as the compound, how does the “percent difference in area” value read?
**A.** Its value is 6.12%.

**Q.** For `COc1cc2c(Oc3ccc4[nH]c(C)cc4c3F)ncnc2cc1OCCCN1CCCC1` [Cediranib], which “percent difference in area” value is on record?
**A.** Its value is 1%.

**Q.** With `Nc1nc(F)nc2c1ncn2[C@@H]1O[C@H](CO)[C@@H](O)[C@@H]1O` [Fludarabine] as the compound, how does the “percent difference in area” value read?
**A.** Its value is -2.56 ± 3.2%.

**Q.** With `CC(C)CC(=O)Nc1n[nH]c2c1CN(C(=O)C1CCN(C)CC1)C2(C)C` as the compound, how does the “percent difference in area” value read?
**A.** Its value is -18.5%.

**Q.** For `COC1=C2C[C@@H](C)C[C@H](OC)[C@H](O)[C@@H](C)/C=C(\C)[C@H](OC(N)=O)[C@@H](OC)/C=C\C=C(/C)C(=O)NC(=CC1=O)C2=O` [Geldanamycin], which “percent difference in area” value is on record?
**A.** The value was -5.2%.

**Q.** How did the “percent difference in area” value turn out when `CC(NC(=O)c1ccccc1/N=C/c1c(O)ccc2ccccc12)c1ccccc1` (centres undefined) [Sirtinol] was run?
**A.** Its value is -4.04%.

**Q.** Which “percent difference in area” value does the source give for `O=c1cc(N2CCOCC2)oc2c(-c3cccc4c3sc3ccccc34)cccc12` here?
**A.** The value was -2.53%.

**Q.** For `CN(C)CCOc1ccc(-c2nc(-c3ccncc3)c(-c3ccc4c(c3)CC/C4=N\O)[nH]2)cc1`, which “percent difference in area” value is on record?
**A.** Its value is -4.32%.

**Q.** Which “percent difference in area” value does the source give for `CC(=O)O[C@]1(C(C)=O)CC[C@H]2[C@@H]3C[C@H](C)C4=CC(=O)CC[C@]4(C)[C@H]3CC[C@@]21C` [Medroxyprogesterone_acetate] here?
**A.** The value was 0.646%.

**Q.** For `CNC(=O)c1cc(Oc2ccc(NC(=O)Nc3ccc(Cl)c(C(F)(F)F)c3)cc2)ccn1` [Sorafenib], which “percent difference in area” value is on record?
**A.** Its value is 2.21%.
